# Shown are actives, neighbours in structure and some others; about 19% of the full set was active somewhere.
# TGFb SMAD3 inh – blocks TGF-b signaling. HepG2 CAGA-GFP TGF-b/SMAD3 reporter, GFP fluorescence, 18 h; TGF-beta stimulated, 500 pg/mL final. Potency, µM (top dose mostly 46.1 µM), actives largely listed as inhibitors. 410,000 tested, 1.2% active. AID 588855; further: nearly all actives have a fitted effect of over 65% in size
#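 HEPG2 CAGA-GFP, 1000 cells/well; 2 h settle, 37 C; cpd via pin tool; TGF-b 500 pg/mL final; 18 h, 37 C; GFP imaging ex488/em500-530; %Activity normalised to -TGF-b and +DMSO controls; CRC fit, curve class.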
# DT40 TDP1 CPT – DT40-hTDP1 cell growth loss with CPT; chicken DT40 Tdp1-/-;hTDP1 cells + 20 nM CPT, ATP luminescence, 48 h; Potency, µM (highest dose often 46.2 µM), usual class: inhibitors; 420,000 tested, 12% active; further: nearly all actives have a fitted effect of over 55% in size
#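 Chicken DT40 Tdp1-/- cells stably complemented with human TDP1 were seeded at 400 cells/well in medium containing 20 nM camptothecin, exposed to pin-transferred compounds, and grown at 37 °C for at least 48 hr. Viability was read as ATP luminescence.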
# HepG2 tox – HepG2 cytotoxicity, counter-screen for TGF-b inhibitors; 410,000 tested, 0.76% active; HepG2 CAGA-GFP viability, ATP luminescence, 18 h; Potency, µM (titrated, usually from 46.1 µM), hits mostly cytotoxic
#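 HepG2 CAGA-GFP cells (1000/well, DMEM with 1% FBS) received compound, then TGF-beta at 500 pg/mL final, and were incubated 18 hours at 37 degrees C. Viability was read by CellTiter-Glo luminescence. Media-only wells were set as complete cell-killing and DMSO as no toxicity.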
# IL1B secr inh – inflammasome signaling inhibition, IL-1 beta readout. THP-1 LPS/ATP IL-1B secretion, AlphaLISA, 16 h; stronger effect = lower value. activity change, % at 57.5 µM. 360,000 tested, 4.7% active. AID 743279; in the data active means activity change below about -50%; inconclusive means mostly about -30% to -49%
#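 THP-1 cells pretreated 1 hr with compounds (up to 57.5 uM final), then stimulated with LPS (250 ng/mL final) plus ATP (1.25 mM final); secreted IL-1B measured by AlphaLISA after 16 hr, decreased signal indicating inhibition.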
# S-ASM inh – human S-ASM enzyme inhibition; placental ASM, HMU-PC fluorogenic substrate, 60 min; Potency, µM (highest dose often 57.5 µM), hits mostly inhibitors; 340,000 tested, 0.006% active
# Target sequence (P17405 47-631 limits assumed): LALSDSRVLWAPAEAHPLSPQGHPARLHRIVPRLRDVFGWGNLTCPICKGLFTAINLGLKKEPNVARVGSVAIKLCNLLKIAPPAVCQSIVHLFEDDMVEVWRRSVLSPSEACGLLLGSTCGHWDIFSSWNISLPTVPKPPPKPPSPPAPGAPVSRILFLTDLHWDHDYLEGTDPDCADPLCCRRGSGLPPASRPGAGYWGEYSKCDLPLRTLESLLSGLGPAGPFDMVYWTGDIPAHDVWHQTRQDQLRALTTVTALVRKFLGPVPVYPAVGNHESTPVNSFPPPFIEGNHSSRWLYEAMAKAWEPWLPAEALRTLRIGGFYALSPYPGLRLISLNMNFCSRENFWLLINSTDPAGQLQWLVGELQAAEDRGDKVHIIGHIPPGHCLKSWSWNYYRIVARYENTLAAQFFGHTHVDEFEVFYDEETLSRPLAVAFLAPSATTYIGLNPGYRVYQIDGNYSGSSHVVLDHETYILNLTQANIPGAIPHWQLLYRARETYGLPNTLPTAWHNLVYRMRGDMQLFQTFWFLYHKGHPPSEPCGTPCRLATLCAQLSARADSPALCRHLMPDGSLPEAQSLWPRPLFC
#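 Human placenta-derived ASM preincubated with compound 10 min at room temperature, then reacted with 9 uM (final) fluorogenic HMU-PC substrate for 60 min at 37 C. Stop solution raises pH to 10; fluorescence read at Ex 386/Em 447 nm.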
# DT40 TDP1 no CPT – qHTS for Inhibitors of human tyrosyl-DNA phosphodiesterase 1 (TDP1): qHTS in cells in absence of CPT; DT40 Tdp1-/- hTDP1 cells, no CPT, ATP luminescence, 48 h; Potency, µM (top dose mostly 46.2 µM), hits mostly inhibitors; 420,000 tested, 15% active; AID 686978, 2013; further: nearly all actives have a fitted effect of over 55% in size
#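 Chicken DT40 Tdp1-/- cells complemented with human TDP1, screened without camptothecin (DMSO vehicle only), 400 cells/well. Compounds pin-transferred, cells incubated at 37 °C for at least 48 hr. Growth read as ATP-dependent luminescence (CellTiter-Glo, 30 min at RT).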
# Numbers stand for hits; – = inactive; ? = inconclusive; · = no result given. Unless noted, the call rests on the fitted dose curve; in most records, active means well fitted curve in the direction sought with a large enough effect; inconclusive means small, poorly fitted or top-dose-only effect, or another doubt; inactive means no such curve, though single readings can be large; an effect the other way counts as inactive or inconclusive.
SMILES,TGFb SMAD3 inh,DT40 TDP1 CPT,HepG2 tox,IL1B secr inh,S-ASM inh,DT40 TDP1 no CPT
CN1C(C(=O)NCc2ccco2)=CC(c2ccc(F)cc2)=NS1(=O)=O,–,–,–,–,–,–
COCCNC(=O)c1sc2ncccc2c1-n1c(C)ccc1C,–,18µM,–,·,·,?
CC(C)C(=O)NNC(=O)c1ccccn1,–,?,–,–,–,?
Cc1cccc(C2c3[nH]c4ccccc4c3CCN2C(=O)c2nn(C)c(=O)c3ccccc23)n1 (stereo unspecified),–,?,–,-59.4,–,?
CCC(C)(C)n1nnnc1C(c1ccc(C)cc1)N1CCC(C)CC1 (stereo unspecified),–,13µM,–,–,–,?
COc1ccccc1C1CC(c2c(-c3ccccc3)c3cc(Cl)ccc3[nH]c2=O)=NN1S(C)(=O)=O (stereo unspecified),?,25.9µM,–,–,–,29.1µM
CCc1cccc(C)c1NC(=O)CCn1nc(C)c2c(C)n(-c3ccccc3)nc2c1=O,–,–,–,·,·,–
Cc1ccc(NC(=S)N2CCN(c3ccccc3F)CC2)c(C)c1,–,?,–,–,–,?
NC(Cc1ccc(Cl)cc1)c1csc(NC(=O)NCC2CCCCC2)n1 (stereo unspecified),?,10µM,13µM,–,·,8.2µM
CC1CC1C(=O)OCC(=O)NCc1ccccc1 (stereo unspecified),–,–,–,–,–,–
Cc1nn(-c2ccccc2)c2c1C(c1ccc([N+](=O)[O-])cc1)C(C#N)=C(N)O2 (stereo unspecified),–,14.6µM,–,–,–,?
Cc1nn(C)cc1/C=N/NC(=O)CSc1ccccn1,–,–,–,–,–,–
CC(C)(C)OC(=O)C[C@@H]1C/C=C\C[C@H](CC(=O)N(CCO)Cc2ccccc2)C(=O)NC[C@@H](c2ccccc2)OC1=O,–,?,–,–,–,23.1µM
Cn1c(-[n+]2c(-c3ccccc3)cc(-c3ccccc3)cc2-c2ccccc2)nc2c([N+](=O)[O-])cccc21,?,9.2µM,–,-62,–,18µM
COCCn1c(=NC(=O)CSC(C)=O)sc2cc(F)ccc21,–,21µM,–,–,–,23µM
CCc1nc2ccc(C(=O)Nc3cccc(OC)c3)cn2c1N(CC)Cc1cccc(Br)c1,?,18µM,–,-57,·,?
CN(Cc1ccccc1)c1ccc(C(=O)O)cc1[N+](=O)[O-],–,–,–,–,–,–
Cc1nc2ccccc2nc1CN1CCOc2ccc(CN3CCc4sccc4C3)cc2C1,·,–,·,·,·,–
Cn1cc(CN2CCC(C(=O)Nc3cccc(-c4cscn4)c3)CC2)cn1,–,–,–,–,–,–
COc1cccc(-c2ccc(NC(=O)C3CCCN(Cc4cc(C)[nH]n4)C3)cc2)c1 (stereo unspecified),–,?,–,–,–,?
O=C(O)CCC(=O)N1N=C(c2c(-c3ccccc3)c3cc(Cl)ccc3[nH]c2=O)CC1c1ccccc1 (stereo unspecified),–,–,–,–,–,–
COc1ccc(NC(=O)CCS(=O)(=O)c2cc3c4c(c2)CCN4C(=O)CC3)c(OC)c1,–,–,–,·,·,–
COCc1ccc(C(=O)Nc2cccc(S(=O)(=O)N(C)c3ccccc3)c2)cc1,–,18.4µM,–,–,–,18.4µM
COc1ccccc1CNC(=O)c1cc(-c2ccc(F)cc2OC)n[nH]1,–,–,–,-51,·,?
CCOC(=O)c1cc(-c2ccccc2)n(CCCC(=O)Nc2cccc(Cl)c2C)c1C,11µM,?,–,·,·,?
SMILES,TGFb SMAD3 inh,DT40 TDP1 CPT,HepG2 tox,IL1B secr inh,S-ASM inh,DT40 TDP1 no CPT
CCOc1cc(/C=C(\C#N)c2[nH]nc(N)c2C#N)ccc1O,?,?,–,-65,–,10µM
CCc1nc(SCC(=O)c2ccc(Cl)s2)c2oc3ccccc3c2n1,–,–,–,–,–,–
COc1ccc(N2CCN(C(=O)COC(=O)c3oc4ccccc4c3C)CC2)cc1,–,20.6µM,–,–,–,16.4µM
CCOC(=O)c1cnc2c(ccc3ccccc32)c1Cl,–,–,–,–,–,–
O=C(C#Cc1ccccc1)Nc1ccccc1F,?,21µM,–,-93,–,18µM
COc1cc(C)c(Br)cc1S(=O)(=O)NCc1cccs1,–,–,–,–,–,–
CN(C)C/C(Cl)=C(\Cl)c1ccccc1,–,5.2µM,–,–,–,5.2µM
CCOCCCn1c(=N)c(C(=O)NC(C)c2ccccc2)cc2c(=O)n3cccc(C)c3nc21 (stereo unspecified),?,16µM,–,·,·,16µM
Cc1cccc(C(=O)N2CCN(c3ccc(C(F)(F)F)cn3)CC2)c1C,–,13µM,–,–,?,20.6µM
C=CC(=O)Oc1ccc(N2Cc3ccccc3C2=O)cc1,?,3.7µM,–,–,–,4.6µM
O=C(/C=C/c1ccccc1)N1CCN(c2c(Cl)cccc2[N+](=O)[O-])CC1,?,23µM,–,?,–,16µM
Cc1cc(C2(c3ccc(O)c(C)c3)C(=O)N(C)c3ccc(Br)cc32)ccc1O,?,–,–,–,–,–
Fc1cccc(NC(=S)NC2CCCCCCC2)c1,?,23µM,–,?,–,?
CCc1ccc(C2c3c(-c4ccccc4O)n[nH]c3C(=O)N2Cc2cccnc2)cc1 (stereo unspecified),?,16.4µM,–,·,·,?
Cc1ccccc1-n1c(SCC(=O)c2c(N)n(C)c(=O)n(C)c2=O)nnc1-c1cccnc1,–,–,–,–,–,–
Cc1cccc(CC(=O)Nc2sc(C(C)C)cc2C(=O)N2CCOCC2)c1,–,–,–,–,–,–
O=S(=O)(c1c(F)cccc1F)N(CCc1ccc(F)cc1)C[C@@H](O)COCc1ccccc1,?,?,–,–,–,?
O=[N+]([O-])c1cc(-c2cnc3ccccc3n2)ccc1Oc1ccc(Cl)cc1,–,18µM,–,–,–,?
Cc1nc(NC(=O)CSc2nnc(N)s2)c(Cl)cc1Cl,–,–,–,–,–,–

# High-throughput results (PubChem)
